An excerpt weighted towards active compounds, which were near 5.4% of everything screened.
RORgamma inh = blocks mouse ROR gamma transcriptional activity; P51450; Drosophila S2 Gal4-RORgamma UAS-luciferase reporter, 20 h; hit rate 5.4% among 310,000; Potency, µM (series often up to 53.6 µM), hits mostly inhibitors; further: nearly all actives have a fitted effect of over 60% in size
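Drosophila Schneider cells stably carrying a metallothionein-driven Gal4 DBD–ROR gamma fusion and a UAS-Photinus luciferase reporter were exposed to compound for 1 hr, then induced with copper sulfate (700 uM final) for 20 hr at ambient temperature before luminescence reading.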
Six1-Eya2 inh = Six1/Eya2 interaction inhibition. hit rate 0.56% among 360,000. activity change, % (concentration not given with the values). AlphaScreen GST-Six1/His-Eya2 binding, biochemical; hits give low values. Q15475+O00167; in the data active means activity change below about -65%; inconclusive means mostly about -30% to -63%
Target sequence (O00167 whole entry, looked up): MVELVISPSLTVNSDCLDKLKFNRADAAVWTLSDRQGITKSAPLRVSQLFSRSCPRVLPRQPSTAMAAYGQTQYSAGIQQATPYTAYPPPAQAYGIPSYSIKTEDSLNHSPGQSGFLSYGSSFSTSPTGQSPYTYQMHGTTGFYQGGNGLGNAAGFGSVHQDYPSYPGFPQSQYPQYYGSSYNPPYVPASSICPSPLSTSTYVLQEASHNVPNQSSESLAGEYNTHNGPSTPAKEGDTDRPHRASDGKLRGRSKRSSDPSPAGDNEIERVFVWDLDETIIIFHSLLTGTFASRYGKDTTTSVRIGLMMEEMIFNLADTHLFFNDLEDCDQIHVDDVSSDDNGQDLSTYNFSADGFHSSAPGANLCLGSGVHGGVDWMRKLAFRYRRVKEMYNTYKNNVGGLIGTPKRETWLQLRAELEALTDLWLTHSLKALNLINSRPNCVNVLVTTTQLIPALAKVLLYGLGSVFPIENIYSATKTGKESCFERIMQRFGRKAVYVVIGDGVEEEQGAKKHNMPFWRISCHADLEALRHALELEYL
Target sequence (Q15475 whole entry, looked up): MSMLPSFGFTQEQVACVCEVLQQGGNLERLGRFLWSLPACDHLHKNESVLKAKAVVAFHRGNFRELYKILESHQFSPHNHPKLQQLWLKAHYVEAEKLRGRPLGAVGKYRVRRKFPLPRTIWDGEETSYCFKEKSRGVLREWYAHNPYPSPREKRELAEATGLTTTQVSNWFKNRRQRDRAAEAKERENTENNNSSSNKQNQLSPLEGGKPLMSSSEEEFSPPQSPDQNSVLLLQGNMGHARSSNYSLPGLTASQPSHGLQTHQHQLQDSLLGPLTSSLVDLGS
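Homogeneous AlphaScreen proximity assay pairing GST-Six1 with His-tagged Eya2 (added as 5X mix: 250 nM and 500 nM) in 50 mM Tris pH 8.0, 300 mM NaCl, 1 mM TCEP. Glutathione donor and nickel acceptor beads; 1 h, 37 °C, dark.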
p53 reactivator = mutant p53 re-activation in reporter cells; H1299 p53-A138V BP100-luciferase reporter, luminescence, 24 h; Potency, µM (series often up to 92.2 µM), actives largely listed as activators; hit rate 0.063% among 320,000; AID 504706; further: nearly all actives have a fitted effect of over 45% in size
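p53-null H1299 cells stably carrying temperature-sensitive p53-A138V and a BP100-luciferase reporter were pinned with compounds (4-point, 1:5 series) and held 24 hrs at 37 deg C. Luminescence was read 10 min after detection reagent.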
CtBP-E1A inh = CtBP/E1A binding inhibition; hit rate 0.49% among 340,000; AID 651724; AlphaScreen GST-E1A/His-CtBP binding, 1536-well; hits give low values; activity change, % (no concentration beside the values); in the data active means activity change below about -65%; inconclusive means mostly about -30% to -63%
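Steps: dispense buffer (Tris pH 8.0, NaCl 300 mM, TCEP 1 mM, BSA, Tween 20); add 5X protein mix (GST-E1A, His-CtBP, 125 nM each); pin 23 nL compound; 2 h at 37 °C, dark; add 5X beads (50 ug/mL); 1 h; read.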
VP16 counter = counter-screen for ROR gamma inhibitors: Gal4-VP16 reporter. Drosophila S2 Gal4-VP16 UAS-luciferase, luminescence, 20 h. Potency, µM (top dose mostly 53.6 µM), usual class: inhibitors. hit rate 3.5% among 310,000;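 further: Gal4-VP16 expression switched on by copper sulfate through the metallothionein promoter; nearly all actives have a fitted effect of over 50% in size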
Numbers stand for hits; – = inactive; ? = inconclusive; · = no result shown; [ ] = dose if it differs, or a comment. Unless noted, the call rests on the fitted dose curve; in most records, active means well fitted curve in the direction sought with a large enough effect; inconclusive means small, poorly fitted or top-dose-only effect, or another doubt; inactive means no such curve, though single readings can be large; an effect the other way counts as inactive or inconclusive.

SMILES	RORgamma inh	Six1-Eya2 inh	p53 reactivator	CtBP-E1A inh	VP16 counter
COc1ccc(CNC(=S)Nc2cc(OC)ccc2OC)cc1	18µM	–	–	–	?
CCCCNc1ncnc2[nH]ncc12	·	–	·	–	·
COc1nnc(-c2ccc(N3CCCCC3)c(N)c2)c2ccccc12	·	–	·	–	·
CCOC(=O)N1CCN(C(=O)CCCn2c(=S)[nH]c3ccc(Br)cc3c2=O)CC1	13µM	–	–	–	?
C=C1C(=O)O[C@H]2C[C@]3(C)C([C@@H](OC(=O)/C(C)=C/C)[C@H]12)[C@](C)(O)CC[C@H]3O (some centres not stated)	11µM	–	–	·	?
Clc1ccc(-c2nc(-c3ccccn3)no2)cc1Cl	–	–	?	–	–
O=C(c1ccc2c(=O)n(Cc3ccc(Cl)cc3)c(=S)[nH]c2c1)N1CCCC1	5.01µM	–	–	–	?
COCC(=O)Nc1ccc(C(=O)Nc2ccccc2Cl)cc1	–	·	–	·	–
O=c1c2cc(N3CCOCC3)ccc2[nH]c(=S)n1Cc1cccc(Cl)c1	3.55µM	–	–	–	5.62µM
COc1ccc2c(c1)C(=O)[C@@H](OC(=O)NCc1ccco1)[C@H](c1ccc(OC)c(Br)c1)O2	–	·	·	·	–
COC(=O)c1cn(-c2nc(C)c3c(n2)CCC3)nn1	–	–	–	–	?
Cc1cc(C)nc(/N=C(\N)Nc2ccccc2-c2ccccc2)n1	?	–	–	–	13µM
Cc1ccc(Cl)cc1Nc1nc(-c2sc(NC(=O)C(C)(C)C)nc2C)cs1	?	–	–	–	11µM
COc1ccc(OC)c(Nc2nc(=O)c3cccnc3s2)c1	4.5µM	–	–	–	3.2µM
CC(=O)c1cnc(Nc2nc(C)c3ccc(C)cc3n2)nc1C	?	–	–	–	?
COc1ccccc1NC(=O)CCSc1nnc(-c2ccncc2)o1	–	–	–	–	–[10 µM]
O=C(CCN1CCCCC1)NNC(=S)NC(=O)c1ccc(Br)cc1	2µM	?	–	–	8.9µM
CCC(=O)Nc1ccccc1C(=O)OCC(=O)c1ccccc1	10µM	–	–	–	–
O=S(=O)(NC1CCCCC1)c1cccs1	–	–	–	–	–
O=c1[nH]ncc(N/N=C\c2ccc(O)cc2O)c1Cl	–	–	–	–	–
CCN(CC)S(=O)(=O)c1ccc(O)c(NC(=O)c2cc(-c3cc(OC)c(OC)c(OC)c3)nc3ccccc23)c1	?	–	–	–	–
S=c1nc(Cc2ccccc2)[nH]c2ccccc12	2.82µM	–	–	–	6.31µM
Cc1nn(CC(=O)Nc2ccc(S(N)(=O)=O)cc2)c(=O)c2ccccc12	–	–	–	–	–
O=C(CSc1nc2ccccc2s1)NNC(=O)Nc1ccc(Cl)c(Cl)c1	?	?	–	?	–[0.365 µM]
c1ccc(OCCSc2nnc3sc4ccccc4n23)cc1	11.2µM	–	–	–	11.2µM
SMILES	RORgamma inh	Six1-Eya2 inh	p53 reactivator	CtBP-E1A inh	VP16 counter
O=C1c2cccc3cccc(c23)C(=O)N1CCN1CCN(CC(O)COc2ccc3ccccc3c2)CC1 (configuration not stated)	?	–	–	–	11.2µM
COc1ccc(CN2C(=O)C(CC(=O)NC3CCCC3)CC(C(=O)N3CCOCC3)=C2C)cc1 (configuration not stated)	·	–	·	–	·
O=C(O)c1cc(O)c2c(c1)[C@H]([C@H]1c3cc(C(=O)O)cc(O)c3C(=O)c3c(O[C@@H]4OC(CO)C(O)C(O)C4O)cccc31)c1cccc(O[C@@H]3OC(CO)C(O)C(O)C3O)c1C2=O (some centres not stated)	–	·	·	·	–
COc1ccc(Cc2nnc(N/N=C/c3ccc(C)o3)[nH]c2=O)cc1	11µM	?	–	?	–
Cc1nnc(NC(=O)c2nc(S(=O)(=O)Cc3ccccc3)ncc2Cl)s1	7.94µM	–	–	–	12.6µM
CCN(CC)S(=O)(=O)c1cc(C(=O)OCC(=O)Nc2ccc(-c3nc4ccc(C)cc4s3)cc2)ccc1F	12.6µM	–	?	–	8.91µM
O=c1c(-c2cccs2)nc2cnc(N3CCOCC3)nc2n1-c1ccccc1	–	·	·	·	–
CCCc1cc(=O)oc2cc(OC(C)C(=O)NCC3CCC(C(=O)O)CC3)ccc12 (configuration not stated)	–	–	–	–	–
COc1cccc(CNC(=O)CN(C)S(=O)(=O)c2ccc3c(c2)n(C)c(=O)c(=O)n3C)c1	–	–	–	–	–
CCOC(=O)[C@]12CCC=C1N(Cc1ccccc1)C(=O)[C@H](CC(=O)NCc1ccc(OC)c(OC)c1)C2	·	–	·	–	·
O=C(CSCc1ccccc1)N/N=C/c1cc2c(cc1Br)OCO2	?	–	–	–	11.2µM
S=c1[nH]nc(-c2cc(-c3ccco3)[nH]n2)n1-c1ccccc1	13µM	–	–	–	–
COc1ccc(CNc2nc(-c3ccccc3OC)nc3ccccc23)c(OC)c1	13µM	·	·	·	?
O=C(Cn1cc(C(F)(F)F)ccc1=O)N/N=C/c1ccccc1O	2µM	?	–	-91.2	10µM
S=c1nc(COc2ccccc2)[nH]c2ccccc12	1.58µM	–	?	·	17.8µM
Cc1c(C(=O)NC(=S)Nc2cccnc2)cccc1[N+](=O)[O-]	–	–	–	–	–
CCOc1ccc(-c2cn3ccccc3n2)cc1	6.3µM	–	–	–	?
CCOC(=O)N1CCN(C(=O)Cc2ccc(Cl)cc2)CC1	–	–	–	–	–
Cc1cn([C@H]2C[C@H](O)[C@@H](CCC(=O)NCc3ccccc3)O2)c(=O)[nH]c1=O	·	–	·	–	·
NC(=O)N/N=C/c1ccc(-c2cccc(C(F)(F)F)c2)o1	–	–	–	–	–
Cc1ccccc1OCCC(=O)OCC(=O)NNC(=O)c1cccs1	·	–	–	–	·
O=[N+]([O-])c1ccccc1OCCCOc1cccc2cccnc12	?	–	–	–	–
O=C1C2C(C(=O)N1/N=C/c1ccc([N+](=O)[O-])o1)C1C=CC2C12CC2 (configuration not stated)	?	–	–	–	20µM
COc1ccc(C(=O)CSc2nc(-c3ccccn3)nc(C)c2Cl)cc1	2.8µM	–	–	–	?
O=C(CSc1nc2ccccc2s1)NNC(=S)Nc1ccc(Br)cc1	0.891µM	–	–	–	?
SMILES	RORgamma inh	Six1-Eya2 inh	p53 reactivator	CtBP-E1A inh	VP16 counter
OCC(O)/C=N/Nc1nc(N2CCCCC2)nc(N2CCCCC2)n1 (configuration not stated)	–	–	–	–	–
FC(F)(F)c1ccccc1/C=N/n1c(COc2ccccc2)n[nH]c1=S	5.6µM	–	–	–	10µM
CCC(C)(C)OC	–	·	·	·	?
CCc1ccc(-c2nc(NC(=S)NC(=O)c3cccs3)sc2C)cc1	?	–	–	–	3.16µM
O=C(CCc1ccccc1)N/N=C\c1cc2c(cc1Br)OCO2	?	–	–	–	?
C/C(=N/NC(=O)c1ccncc1)c1ccc(NC(=O)c2ccccc2)cc1	–	–	–	·	–
COC(=O)CC(c1ccc(OC)c(OC)c1)c1ccc(OC)c(OC)c1	–	–	–	–	–[10 µM]
Cc1ccc(NC(=S)NCc2cccs2)cc1	11µM	–	–	–	?
Cc1nc(NC2CCCCC2)c2nc(-c3ccccc3)n(CCCN(C)C)c2n1	–	·	·	·	–
C=CCn1c(SCC(=O)Nc2nnc(CC)s2)nnc1-c1ccncc1	–	–	–	–	–
CN(C)c1ncc2nc(-c3cccc(C#N)c3)c(=O)n(C[C@H]3CCCO3)c2n1	–	·	·	·	–
O=[N+]([O-])c1ccc(O)c(C=Nc2cccc3ccccc23)c1	–	–	–	–	–
CC(=O)Nc1ccc(S(=O)(=O)NCC(=O)OCC(=O)N2CC(C)OC(C)C2)cc1 (configuration not stated)	·	–	–	–	·
CSc1ncccc1C(=O)N1CCCC(CCC(=O)NCc2ccc(F)c(F)c2)C1 (configuration not stated)	?	–	–	–	–

High-throughput results deposited in PubChem by National Center for Advancing Translational Sciences (NCATS).
